# Measurements: PubChem BioAssay (Tox21)
# Values without a mark were called inactive. Calls of active or inactive are those of the source. Calls come from the whole dose curve; as a rule, active = well fitted curve in the direction sought with a large enough effect in the repeat runs; inconclusive = weak or mixed curves; inactive = flat fitted curve, though single readings scatter.
# Test: qHTS assay to test for compound auto fluorescence at 535 nm (green) in HEK293 cell free culture (AID 720682)
# Settings: cell-free medium, green autofluorescence 485/535 nm, hits give high values; series mostly up to 91.3 µM
# Summary of the method: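 Read-out: 485/535 nm fluorescence intensity, calibrated against fluorescein. Medium only (DMEM + 10% FBS, no cells); test compound or DMSO vehicle added by pintool before plate reading.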
# % is set by controls: 0 for no effect and ±100 for the full control effect.
Structure (SMILES),outcome,activity change
CCC1(CCC(C)C)C(=O)NC(=O)NC1=O,inactive,–
C=CCN1C[C@H](C)N([C@H](c2ccc(C(=O)N(CC)CC)cc2)c2cccc(OC)c2)C[C@H]1C,inactive,–
O=C(NC(=O)c1cc(F)c(F)cc1Cl)Nc1cc(F)ccc1N1CCC(C(=O)O)CC1,inactive,–
[Cl-].[Cl-].[Hg+2],inactive,–
CC(=O)OC(c1ccccc1)C(Cl)(Cl)Cl (stereo unspecified),inactive,–
Cc1ncc(C[n+]2csc(CCO)c2C)c(N)n1,inactive,–
CN1CC[C@]23c4c5ccc(O)c4O[C@H]2[C@@H](O)C=C[C@H]3[C@H]1C5,inactive,–
Nc1c(Br)cc(Br)c2c1C(=O)c1ccccc1C2=O,–,0.0661% [at 18.6 µM]
CCC(C)(C)O,inactive,–
CC(C)(C)N(NC(=O)c1ccc(Cl)cc1)C(=O)c1ccccc1,inactive,–
O=[N+]([O-])c1cc(Cl)c(Cl)cc1Cl,inactive,–
CN(C)c1ccc(N=O)cc1,inactive,–
CC1(C)[C@H](C(=O)O[C@H](C#N)c2cccc(Oc3ccccc3)c2)[C@@H]1C=C(Br)Br,inactive,–
CC(=O)NNc1ccccc1,inactive,–
CCCN(CCOc1c(Cl)cc(Cl)cc1Cl)C(=O)n1ccnc1,inactive,–
Nc1ccccc1C(=O)OCCc1ccccc1,inactive,–
O=C(O)COc1cc(Cl)c(Cl)cc1Cl,inactive,–
NP(N)(=O)NC(=O)c1ccc(F)cc1,inactive,–
CN1C(=O)CN=C(c2ccccc2)c2cc([N+](=O)[O-])ccc21,inactive,–
O=S(=O)(c1ccccc1)c1ccccc1,inactive,–
CCNC(=O)NC(=O)/C(C#N)=N/OC,inactive,–
